Results as given in PubChem BioAssay AID1259400 (National Center for Advancing Translational Sciences (NCATS), 2018).
Hit rate of the full screen: of about 350,000 compounds, about 2,100 (0.6%) were called active. Not shown: some 1% with an inconclusive outcome.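 The calls were made as follows: active = activity change of -60% or lower, but not beyond a set lower limit; inconclusive = change between -60% and -40%, or beyond the set limit; inactive = change above -40%.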 This excerpt belongs to a sample that is enriched for actives.

Target: Relaxin receptor 1 (Homo sapiens) (UniProt Q9HBX9)
Experiment: qHTS Assay for Antagonists of the Relaxin Receptor RXFP1
Conditions: HEK293-RXFP1, relaxin-stimulated cAMP HTRF, 30 min; at 57.5 µM; hits give low values
Text: The relaxin hormone is involved in the variety of biological functions in normal tissues and diseases. The role of relaxin is well-established in female reproduction and parturition, mammary gland and endometrial development, maintenance of myometrial quiescence during pregnancy. Relaxin signaling through its G protein-coupled receptor (GPCR) RXFP1 results in ECM remodeling through regulation of collagen deposition, cell invasiveness, proliferation and overall tissue homeostasis. […] Recombinant human relaxin (rhRlx) is currently being tested in clinical trials as a protective agent in congestive heart failure, in treating severe preeclampsia, and as an anti-fibrotic agent in various organs. […] Upon relaxin binding RXFP1 activation leads to the activation of adenylate cyclase (AC) via G?s. cAMP will activate PKA, which phosphorylates many signaling proteins. Thus, detection of cAMP increase is an easy and reliable indication of relaxin receptor activation. To screen for antagonists of the relaxin receptor, a HEK293T cell line stably transfected with RXFP1 was used. RXFP1 activation by relaxin in presence of various concentrations of tested compounds was assayed by changes in cAMP levels as detected with a time-resolved fluorescence energy transfer (TR-FRET) cAMP detection kit.
For the primary screening, we used HTRF(R) (Homogenous Time-Resolved Fluorescence) cAMP HiRange assay (Cisbio Bioassays, 62AM6PEJ). Presence of cAMP in the cell lysate disrupts binding between the Cryptate-labeled anti-cAMP and d2-labeled cAMP pair, leading to a decrease in TR-FRET signal. The libraries were screened at two doses (57microM and 11microM), followed by a confirmation of the hits at 7-point serial dilution in the range of final concentrations [57microM - 78nM]. Data were normalized to the controls for basal activity (buffer only) and 100% activity (5 nM porcine relaxin). The EC50 values were determined from concentration-response data modeled with the standard Hill equation. NCGC Assay Protocol Summary: HiHEK (Hawaiian HEK293 LGR7 stably transfected with human RXFP1) were grown in the following media: DMEM+10%FBS+Pen/Strep + Geneticin (1mg/ml). For the assay, the cells were seeded in DMEM+Pen/Strep (with no serum & selective antibiotics) at 2,100 cells/ 3microl/well with MultiDrop Combi dispenser (Thermo Scientific, Logan, UT) onto white tissue culture treated solid bottom1536-well plates (Greiner #789173-F) and allowed to attach/recover overnight at 37 degrees C, 5% CO2. Next, 23nl/well of compound solutions in DMSO were transferred into wells with a pintool (Kalypsis, San Diego, CA). […] EC80 (relaxin at 50pM final concentration) was dispensed to the rest of the plate except columns 1&2 which were used as a negative control (EC0, buffer only), 1microl/well also. The cells were stimulated by relaxin in the presence of compounds for 30 minutes at 37 degrees C, 5% CO2. The detection reagents were prepared individually by dilution in Lysis buffer (supplied with the assay kit) just prior to dispensing. 1microl/well of cAMP-d2 and 1microl/well anti-cAMP-Eu3+-Cryptate antibodies were added simultaneously with BioRAPTR FRDtrade mark Workstation (Beckman Coulter). The plates were incubated at ambient temperature for 30 minutes and, then, FRET signal was read on Envision plate reader (PerkinElmer, Waltham, MA), at wavelengths 340nm (excitation), 615nm & 665nm (emission of donor and acceptor channels respectively).
% is scaled to controls: 0 for no effect and ±100 for the full control effect.

Relaxin receptor 1 (Homo sapiens), sequence (Q9HBX9 whole entry, looked up): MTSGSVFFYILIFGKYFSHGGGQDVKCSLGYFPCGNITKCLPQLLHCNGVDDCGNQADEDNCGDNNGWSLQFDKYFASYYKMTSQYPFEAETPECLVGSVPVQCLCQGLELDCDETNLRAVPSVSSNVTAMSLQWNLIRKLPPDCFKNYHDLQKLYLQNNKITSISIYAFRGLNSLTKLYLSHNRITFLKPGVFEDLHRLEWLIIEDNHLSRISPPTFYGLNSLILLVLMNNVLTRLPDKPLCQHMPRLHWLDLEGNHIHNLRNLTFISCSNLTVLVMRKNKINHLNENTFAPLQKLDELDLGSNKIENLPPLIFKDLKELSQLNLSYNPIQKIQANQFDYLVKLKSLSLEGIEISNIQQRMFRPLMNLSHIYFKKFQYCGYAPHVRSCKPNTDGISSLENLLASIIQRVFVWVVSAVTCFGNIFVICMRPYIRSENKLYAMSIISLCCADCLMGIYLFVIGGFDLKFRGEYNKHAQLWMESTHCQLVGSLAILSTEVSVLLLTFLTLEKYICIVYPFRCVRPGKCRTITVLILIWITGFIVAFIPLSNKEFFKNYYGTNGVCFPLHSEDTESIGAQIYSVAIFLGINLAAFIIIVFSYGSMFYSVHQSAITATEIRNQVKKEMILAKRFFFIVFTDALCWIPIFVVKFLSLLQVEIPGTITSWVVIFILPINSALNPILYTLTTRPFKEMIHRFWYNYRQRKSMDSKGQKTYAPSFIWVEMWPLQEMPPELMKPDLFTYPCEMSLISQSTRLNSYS

Activity change, negative = inhibition, inactive:
O=C(CCS(=O)(=O)c1cc(Br)cc2c1N(C(=O)C1CC1)CC2)Nc1ccc(Br)cc1F 2.95%, O=C(OCC(O)CO)c1ccccc1Nc1ccnc2c(C(F)(F)F)cccc12 (configuration not stated) -23.3%, Cc1c(C)n(Cc2ccc(Cl)cc2)c2ccc(C(=O)NCCc3ccc(S(N)(=O)=O)cc3)cc12 -10.3%, CCOC(=O)c1ccc(NC(=O)C2CC(=O)N(c3ccc(C(C)C)cc3)C2)cc1 (configuration not stated) 4.6%, COc1ccc(Cn2ccnc2SCC(=O)Nc2ccc3c(c2)OCO3)cc1 -2.29%, O=C(Nc1cccc(Cl)c1)c1csnn1 -3.98%, CN1C(=O)c2ccccc2Sc2ccc(NC(=O)Cc3ccc(Cl)cc3)cc21 -36%, Cc1ccccc1NC(=S)NC(=O)Cc1ccc(Cl)cc1 -24.7%, COc1ccccc1C(=O)NCC(=O)OCC(=O)Nc1nnc(-c2ccccc2)o1 -0.478%, CCOc1ccccc1NC(=O)c1ccc2c(c1)CCN2S(=O)(=O)c1ccc(C)cc1 1.03%, Cc1cccc(Cn2c(SCc3ccc(C(=O)N4CCC(C)CC4)cc3)nc3ccncc32)c1 -27.4%, CCOc1ccc(NS(=O)(=O)c2ccc(N)cc2)nn1 9.63%, CN1CCc2ccccc2C1Cc1ccccc1NC(=O)c1sc2ccccc2c1Cl (configuration not stated) 5.13%, Cc1ccc(C2c3[nH]c4ccccc4c3CCN2C(=O)c2cccc(C)c2)cc1 (configuration not stated) -10.4%, COc1ccc(OC)c(NC(=O)CSC2=Nc3ccccc3C3=NC(CC(=O)NCc4ccc(F)cc4)C(=O)N23)c1 (configuration not stated) -11.9%, O=c1oc2ccccc2c(=O)c2ccccc12 10.6%, COc1cccc(Cn2c(SCc3ccc(C(=O)N4CCC(C)CC4)cc3)nc3ccncc32)c1 0.54%, C/C=C/C=N/NC(=O)c1ccncc1 14.4%, CC(C)(C)NCc1cc(Br)ccc1OC1CCCC1 -6.03%, O=C(NNC(=O)C1CCC1)c1ccccc1 -1.83%, O=C(NCC(c1ccc(Cl)cc1)N1CCOCC1)c1ccccc1F (configuration not stated) -0.553%, O=C(Nc1ccccc1Cl)N1CCC(CN2CCCC2)CC1 2.65%, COc1ccc(S(=O)(=O)NCC(c2ccc(N(C)C)cc2)N2CCc3ccccc32)cc1OC (configuration not stated) -3.43%, O=C(Nc1ccc(Oc2ccccc2)cc1)C1CCN(S(=O)(=O)c2ccc(Cl)cc2)CC1 -26.7%, COc1ccc2c(CNCCc3ccccc3C)c(C(=O)O)n(Cc3ccccc3C)c2c1 -12.7%, O=C(CN1C(=O)S/C(=C\c2ccccc2F)C1=O)NCCCn1ccnc1 4.7%, Cn1c(C(=O)N2CCC(C(=O)N3CCN(c4ccccc4)CC3)CC2)cc2sccc21 -7.62%, CCOc1ccc(-c2nonc2NC(=O)c2oc3ccc(C)cc3c2C)cc1OCC 6.02%, CCC(CC)C(=O)N1CCN(c2cccc(C)c2C)CC1 -5.41%, COc1ccc(Cl)cc1N(CC(=O)N1CCCCC1)S(C)(=O)=O 15.3%, CCCN1CCc2nc(N3CCN(C)CC3)ncc2C1 3.24%, COc1ccc(CCNC(=O)c2ccc3c(c2)nc(C)n3-c2ccc(Br)cc2)cc1OC -27.1%, CCCS(=O)(=O)c1c(Nc2ccccc2C)sc(C(=O)c2ccccc2)c1N -38.6%, CCN(CCCNC(=O)CSc1cc(=O)n(C)c2cc(Cl)ccc12)c1cccc(C)c1 14%, COC(=O)c1ccc(NC(=O)c2cnn(-c3ccc(Cl)cc3)c2C2CCN(C(=O)OC(C)(C)C)CC2)cc1 -12.3%, O=C(COC(=O)c1ccccn1)NNC(=O)c1ccc(Br)cc1 -5.4%, CCOC(=O)c1c(C)oc2nc(C)nc(N(CC(C)C)CC(C)C)c12 -27.5%, CC(C)c1ccc(NC(=O)Cn2nnc(C(=O)NCCc3ccccc3)c2N)cc1 7.65%, CC1(C)CC(=O)C=C(N2CCOCC2)C1 -12.6%, Cc1ccc(CNC(=O)CCC(=O)N2Cc3ccccc3Oc3ncccc32)cc1 0.223%, CCOC(=O)c1ccc(NC(=O)c2nc(SCc3ccc(F)cc3)ncc2Cl)cc1 3.57%, Cc1cc(C)c2oc(C(=O)Nc3ccc(S(=O)(=O)N(C)c4ccccc4)cc3)cc(=O)c2c1 -2.14%, Fc1cnc(N2CCOCC2)nc1NCc1ccccc1 11.7%, O=C(O)c1c(CNCc2cccc(F)c2)c2ccccc2n1Cc1ccccc1 -7.86%, COC(=O)CSc1nnc(-c2cccnc2)o1 5.1%, Cc1c(C)n(Cc2ccc(Cl)cc2)c2ccc(C(=O)N3CCN(c4ccccc4F)CC3)cc12 -18.8%, Cn1cccc1/C=C1\SC(=S)N(NC(=O)c2ccc(Cl)cc2)C1=O -8.62%, CCCCOc1ccc(Cn2c(=O)oc3ccc(C)cc32)cc1OC -39.4%, CCCc1cc(=O)n2[nH]c(NCc3ccc(CC)cc3)nc2n1 -11.6%, O=C(OC12CC3CC(CC(C3)C1)C2)c1ccc(NCc2cc(O)ccc2O)cc1 -37.9%, O=C(OCc1ccccc1)c1ccc(O)cc1 3.77%, COc1ccc(NC(=O)NC(C)c2c(-n3cccc3)sc(C)c2C)cc1OC (configuration not stated) -9.76%, O=C(NNC(=O)c1ccco1)Nc1ccccc1 -5.56%, Cc1cccc(-n2ncc(C(=O)N3CCN(c4ccc(Cl)cc4)CC3)c2C2CCN(C(=O)OC(C)(C)C)CC2)c1 -19.9%, Cc1ccc(O)c(NC(=O)c2cc(-c3ccc(F)cc3)no2)c1 -3.02%, O=C(COc1ccccc1Cl)Nc1ccc2nc(SCC(=O)N3CCCC3)sc2c1 0.0142%, CCN1CCN(C(c2ccc(C)cc2)c2c(O)cc(C)n(Cc3ccco3)c2=O)CC1 (configuration not stated) -15.2%, O=C1Cc2cc(S(=O)(=O)Nc3ccc(OC(F)(F)F)cc3)cc3c2N1CCC3 -19.8%, Cc1ccc(-n2ncc3c(NCCCn4ccnc4)ncnc32)cc1Cl -9.38%, O=C(Nc1nc2c(s1)CCCC2)c1ccccc1F -33.1%, COc1ccc(CNC(=O)c2ccc(NC(=O)N3CC4CCCN4c4ccccc43)cc2)cc1 (configuration not stated) -9.24%, COc1ccc(C)cc1N(C)C(=O)c1c(C)oc2ncnc(N3CCOCC3)c12 -0.158%, CCOc1ccc(-c2cc3c(=O)n(CC(=O)NCc4ccc(OC)cc4)ccn3n2)cc1 4.95%, CC(=O)c1ccc(N2CCN(c3nc4c(S(=O)(=O)c5ccccc5)nnn4c4ccc(Cl)cc34)CC2)cc1 -10.3%, CCCn1c(NCc2ccc(N(CC)CC)cc2)nc2ccccc21 -15%, O=C(OCCN1CCOCC1)c1cccnc1Nc1cccc(C(F)(F)F)c1 -38.4%, Cc1cc(-c2n[nH]c(=S)n2/N=C/C(Br)=C/c2ccccc2)n[nH]1 -5.02%, Cc1cc(C)n2nc(SCC(N)=O)nc2n1 -10.1%, O=C(Cn1nc(Cc2cccnc2)c2ccccc2c1=O)N1CCN(c2ccccc2F)CC1 5.94%

Activity change, negative = inhibition, active:
O=C(Nc1ccccc1)c1nnsc1S(=O)(=O)c1ccc(Cl)cc1 -68.7%, S=c1[nH]nc(-c2cc(-c3ccccc3)n[nH]2)n1/N=C/c1c2ccccc2cc2ccccc12 -78.7%, CC(CCCc1ccccc1)NC(=O)c1nn(-c2ccc(Cl)cc2)nc1CO (configuration not stated) -85.1%, CC(=N\NC(=O)c1cc(Br)ccc1O)/C(=N/O)C(=O)Nc1ccccc1 -80.9%, CC(C)OC(=O)c1ccc(NCc2cc(O)ccc2O)cc1Cl -85.7%, COc1cccc(-c2noc(C3CCCN(C(=O)c4ccc(F)cc4)C3)n2)c1 (configuration not stated) -66.4%, Cc1ccccc1-n1nnc2c(=O)oc3ccccc3c21 -91.4%, CC(C)S(=O)(=O)c1oc(-c2ccc(F)cc2)nc1S(=O)(=O)c1ccc(F)cc1 -89.7%, O=S(=O)(NCCS(=O)(=O)N1CCN(c2ccccc2)CC1)c1ccc(F)cc1 -74.9%, O=C(COC(=O)c1ccccn1)NNC(=O)c1ccc([N+](=O)[O-])cc1 -74.5%, Cc1cccc(N2CCN(C(=O)c3cnc(N4CCCC4)nc3C)CC2)c1C -77.6%, Cc1cc(NC(=O)CSc2ncc(C(F)(F)F)cc2Cl)no1 -64.7%, Cc1ccc(C2CCN(C(=O)c3cnn(-c4ccccc4Cl)c3C3CCN(C(=O)OC(C)(C)C)CC3)C2)cc1 (configuration not stated) -70.8%, CC(C)c1ccc(Nc2nnc(SCC(=O)c3nnc(-c4ccccc4)o3)s2)cc1 -83.3%, CCCCOc1ccc(CN2C(=O)C(=O)c3cc(Br)cc(C)c32)cc1OC -71.4%, COc1cccc(NC(=O)CSc2nnc(-c3cccnc3)o2)c1 -83.2%, Oc1c(Cl)cc(Cl)c(Cl)c1Cc1c(O)c(Cl)cc(Cl)c1Cl -62.6%, CC(C)Cn1c(=O)c2ccccc2n2c(CCC(=O)N3CCN(c4cccc(Cl)c4)CC3)nnc12 -87.5%
